From PubChem
In the library only some 1.9% were active in any assay of this set; here they are far more common.
Measles CPE = protection of cells from measles virus. AID 841. protection (pct of control), % at 4 µM. 140,000 tested, 1.5% active. Measles virus-infected cells, CPE protection, absorbance; in the data active = protection mostly above about 24%, no sharp cut-off; inactive = mostly below about 26%
sEH activator = increases human soluble epoxide hydrolase activity; P34913; purified human sEH enzymatic activity, activator screen; activation, % at 2 µM; 91,000 tested, 0.04% active; AID 717; in the data active = activation above about 37%
Target sequence (P34913 whole entry, looked up): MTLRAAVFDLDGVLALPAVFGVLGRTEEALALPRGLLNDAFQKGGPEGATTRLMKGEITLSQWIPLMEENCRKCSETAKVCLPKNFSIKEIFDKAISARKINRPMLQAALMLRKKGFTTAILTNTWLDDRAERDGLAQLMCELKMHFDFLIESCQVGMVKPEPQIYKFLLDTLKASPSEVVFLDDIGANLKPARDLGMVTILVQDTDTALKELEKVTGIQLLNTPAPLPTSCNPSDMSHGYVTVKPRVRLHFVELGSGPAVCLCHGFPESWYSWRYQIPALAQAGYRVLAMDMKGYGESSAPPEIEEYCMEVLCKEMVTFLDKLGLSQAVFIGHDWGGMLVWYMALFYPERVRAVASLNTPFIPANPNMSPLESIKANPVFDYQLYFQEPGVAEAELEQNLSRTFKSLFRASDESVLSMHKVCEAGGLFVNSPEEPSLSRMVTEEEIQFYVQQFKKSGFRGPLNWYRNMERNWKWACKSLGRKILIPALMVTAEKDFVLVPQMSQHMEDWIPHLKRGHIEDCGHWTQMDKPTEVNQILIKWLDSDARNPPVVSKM
cytoskel mod = alters cytoskeleton assembly in HUVEC cells; HUVEC TNFa F-actin phalloidin imaging, high content; inhibition, % at 2 µM; 91,000 tested, 0.18% active;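 active = inhibition above the batch mean plus 3 SD and confirmed as a hit by visual image inspection, cut at about 30% in these data, passing the limit was not always enough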
Candida biofilm = kills Candida albicans biofilms | inhibition, % at 6 µM | C. albicans biofilm + clotrimazole, Alamar Blue | 85,000 tested, 0.14% active;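 active = inhibition above 20%; inactive = inhibition below 20%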;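 also: preformed 24 hr biofilms exposed to compound for 48 hr; 0% = biofilm without compound and 100% = blank killed by clotrimazole plus chlorhexidine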
sEH inh = blocks human soluble epoxide hydrolase activity; P34913; recombinant human sEH enzymatic activity assay; inhibition, % at 2 µM; 91,000 tested, 0.34% active; in the data active = inhibition above about 80%
* = called active by the depositor; nt = no result given.

SMILES	Measles CPE	sEH activator	cytoskel mod	Candida biofilm	sEH inh
COc1ccc(CNC(=S)Nc2cccc(C)c2)cc1	39.6*	6.9	nt	2.7	-8.9
CCCCOc1ccc(Cl)cc1CSc1nnc(C)n1N	16.6	-6.3	-4.8	nt	8.7
O=C(Nc1ccc([N+](=O)[O-])cc1)Nc1ccc(OC(F)F)c(Cl)c1	2.7	nt	nt	nt	nt
CCC(CO)[n+]1c(C)cc(/C=C2\Sc3ccccc3N2Cc2ccccc2)cc1C (stereo unspecified)	30.4	nt	nt	nt	nt
CCOC(=O)N1CCN(C(=S)NC(=O)c2cncc(Br)c2)CC1	4.5	nt	nt	nt	nt
O=C(N/N=C\CCc1ccccc1)c1ccco1	57.1*	nt	nt	nt	nt
CN(C)c1ccc(/C=N/NC(=O)C2COc3ccccc3O2)o1 (stereo unspecified)	17.5*	nt	nt	nt	nt
O=C(CSC1=NCCN1)C1COc2ccccc2O1 (stereo unspecified)	30.7*	nt	nt	1.9	nt
Cc1csc(NC(=O)CSc2nnc(-c3cccs3)n2C)n1	7.4	-15.2	65.2*	8.8	15.8
CCOC(=O)c1c(NC(=O)c2ccccc2Br)sc2c1CCc1ccccc1-2	18.6	-0.6	-10.0	4.5	0.8
Cc1ccc2c(c1)c(CC(=O)Nc1ccc(F)cc1)c(C(=O)O)n2C	13.6	-1.4	nt	-0.7	-1.6
Cc1ccc(-c2nnn(CC(=O)Nc3ccccc3-c3ccccc3)n2)c(-n2cnnn2)c1	41.7*	-8.8	6.4	14.1	6.8
CC1=CC(C)C2COC(c3ccc[n+](C)c3)C1C2C (stereo unspecified)	57.5*	nt	nt	nt	nt
COc1cccc2cc(C(=O)N3C(C)CCCC3C)c(=O)oc12 (stereo unspecified)	18.6*	10.0	-7.8	7.2	-7.3
Cc1ccc(N(CC(=O)Nc2ccccc2-c2ccccc2)S(=O)(=O)c2ccccc2)c(C)c1	6.8	nt	nt	nt	nt
O=C(COC(=O)C1c2ccccc2Oc2ccccc21)Nc1ccc2c(c1)OCO2	5.9	3.0	nt	7.1	-1.4
O=C(NCc1ccccn1)c1cc(-c2ccccc2)on1	7.7	-5.1	-6.2	5.2	5.3
O=C(N/N=C/c1ccc2c(c1)OCO2)c1ccccn1	92.4*	8.4	-10.1	nt	-5.4
Cc1ccc(/C=N/NC(=O)CNC(=O)Cc2ccccc2)o1	6.5	nt	nt	nt	nt
COc1ccc(OC)c(N(CC(=O)Nc2ccccc2)S(C)(=O)=O)c1	14.8	nt	41.8*	nt	nt
COC(=O)N/N=C/c1c(C)c(C(=O)c2ccc(F)cc2)n2ccccc12	23.7	nt	nt	nt	nt
CC1(C)CC(=O)/C(=C\c2cccc([N+](=O)[O-])c2)C(C)(C)N1	12.8	nt	nt	nt	nt
CCCCOc1ccc(Cc2n[nH]c(=S)n2N)cc1	39.5*	nt	nt	nt	nt
O=C1[C@@H]2[C@H](C(=O)N1Cc1cccnc1)[C@H]1C=C[C@@H]2C1	5.2	11.8	-3.6	8.9	-12.0
CCCCC(=O)Nc1ccccc1C(=O)N1CCOCC1	37.1*	9.2	2.7	-3.2	-9.4
SMILES	Measles CPE	sEH activator	cytoskel mod	Candida biofilm	sEH inh
O=C(COc1ccccc1)n1nc(-c2ccc(Cl)cc2)nc1NCc1ccco1	39.9*	-6.1	9.4	6.7	3.8
O=C(NCCc1ccccc1)C1CCN(c2nc3ccccc3o2)CC1	21.3	-69.1	-12.7	-5.9	69.3
O=C(CCCOc1ccc(Cl)cc1Cl)N/N=C\C1CCCCC1	26.0	-98.5	12.5	nt	98.6*
Cc1cc(C)c2[nH]c(=O)c(CN(CC3CCCO3)C(=S)NCc3ccco3)cc2c1 (stereo unspecified)	10.4	nt	nt	nt	nt
Cc1cccc2cc(CN(CC3CCCO3)C(=S)NCc3ccco3)c(=O)[nH]c12 (stereo unspecified)	31.1*	nt	nt	nt	nt
O=C1OC(/C=C/c2ccc(Cl)cc2)=NC/1=C/c1ccco1	6.1	nt	nt	nt	nt
O=C(CCCc1c[nH]c2ccccc12)N1CCOCC1	3.4	-0.3	-31.9	6.8	-0.9
CCOC(=O)c1ccc(NC(=S)N(CCCN2CCCCCC2)Cc2ccco2)cc1	49.0*	nt	nt	nt	nt
CC1CN(CC(O)COC(c2ccccc2)c2ccccc2)CC(C)O1 (stereo unspecified)	30.7*	nt	nt	nt	nt
O=C1CC(c2ccc(Cl)cc2)n2nc(N3C(=O)CCC3=O)nc2N1 (stereo unspecified)	5.3	5.9	21.9	5.8	-7.2
Cc1ccc(CNc2cnn(C34CC5CC(CC(C5)C3)C4)c(=O)c2Cl)cc1	7.2	nt	nt	nt	nt
CC(=O)Nc1ccc(/C=N/OCC(=O)Nc2ccc(C)cc2)cc1	37.7*	nt	nt	nt	nt
Cc1[nH]n(-c2ccccc2)c(=O)c1/C=N\NC(=O)C1COc2ccccc2O1 (stereo unspecified)	6.3	nt	nt	nt	nt
O=C(Cc1ccc([N+](=O)[O-])cc1)Nc1ccc(O)cc1C(=O)O	5.2	nt	nt	nt	nt
COC(=O)[C@@H](NC(=O)NCc1ccccc1Cl)C(C)C	8.0	-89.1	15.7	-1.0	89.1*
OCCN(/C=N/c1nc(-c2ccc(Br)cc2)cs1)CCO	32.2*	-12.5	4.1	nt	14.1
CCOC(=O)c1c(C2CC2)csc1NC(C)=O	35.9*	0.3	13.2	-2.5	3.2
CCOC(=O)c1c(-c2ccc(C)cc2)csc1NC(=S)NC(=O)c1ccccc1	20.8	13.1	-11.6	nt	-16.5
Cc1ccccc1-n1cnc2cc(NCc3cccs3)ccc21	10.4	2.8	1.9	8.6	0.0
Cc1cccc(N(CC(=O)Nc2ccc(F)cc2)S(C)(=O)=O)c1	3.0	10.5	-7.5	55.1*	-11.5
Cc1cccc(C)c1NC(=O)CCN1C(=O)C2C3CCC(C3)C2C1=O (stereo unspecified)	21.0*	-13.0	-6.7	nt	16.5
COc1cc([N+](=O)[O-])ccc1N/C=C/C(=O)c1cccs1	2.2	13.5	-39.5	7.4	-12.2
CCC12CN(C(=O)c3ccc(OC)cc3)CC(CC)(CN(C(=O)c3ccc(OC)cc3)C1)C2=O	nt	-6.8	33.4	0.2	6.3
CC(C)(C)N=Cc1cc(-c2ccccc2)sc1O	40.7*	-8.4	22.7	1.3	10.3
Cc1cc(C)cc(-n2nnnc2SCC(=O)Nc2nc(-c3ccc(Cl)cc3)cs2)c1	11.0	-7.2	45.0*	nt	8.2
SMILES	Measles CPE	sEH activator	cytoskel mod	Candida biofilm	sEH inh
COC(=O)/C(=C\C(=O)c1ccccc1)Nc1cccc(C(F)(F)F)c1	10.9	-2.9	-13.8	nt	3.9
Cc1c(C(=O)O)oc2c1/C(=N\O)CC(C)(C)C2	44.0*	nt	nt	nt	nt
O=C(O)CCC(=O)OCC1CCCO1 (stereo unspecified)	7.2	-6.8	-33.9	-0.8	8.1
O=C(Cc1coc2ccc3ccccc3c12)Nc1nnc(C2CC2)s1	56.5*	3.8	2.9	nt	-1.7
CC(=O)Nc1ccc(S(=O)(=O)NNC(=O)COc2cc(C)ccc2C(C)C)cc1	54.0*	0.9	3.8	nt	0.9
COC(=O)CSc1nc2ccccc2o1	42.8*	3.0	nt	11.2	-1.4
COc1cc(CN2CCC(C(=O)N3CCN(c4ccccc4F)CC3)CC2)cc(OC)c1O	51.4*	-8.9	-7.6	-5.8	8.2
CC(=O)CSc1nc2ccccc2o1	20.5	-5.6	1.7	5.6	5.9
CCn1c(SCC(=O)Nc2cc(C)on2)nnc1-c1ccc(S(=O)(=O)N2CCCC2)cc1	6.8	-10.5	18.7	5.3	9.3
c1coc(-c2nc3ccccc3nc2-c2ccco2)c1	40.6*	nt	nt	8.8	nt
CCCNS(=O)(=O)c1cccc(C(=O)NC2CCCc3ccccc32)c1 (stereo unspecified)	41.4*	-67.2	6.2	nt	66.6
Nc1[nH]c(N=NC(=O)c2ccccc2)c2ccccc12	19.2	nt	nt	nt	nt
